The values below come from PubChem BioAssay (NCI).

Test systems include NCI-H23 lung; NCI-H226 lung; NCI-H322M lung; HOP-62 NSCLC; NCI-H460 lung; HOP-92 NSCLC; NCI-H522 lung; A549/ATCC NSCLC; 786-0 renal; COLO 205 colon; DU-145 prostate; K-562 leukemia; MALME-3M melanoma; MDA-MB-231 breast; RXF 393 renal; SF-268 CNS; SF-295 CNS; SF-539 CNS; UACC-257 melanoma; M14 melanoma.
Test in all cases: NCI-60 one-dose screen, 48 h (100 = growth as untreated, 0 = no growth, -100 = all killed)
Holding throughout (settings): 10 µM unless noted

This is part of a sample that, as a whole, favours compounds with a hit. Of some 83,000 tested, about 20% had one in any assay.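 Growth was measured after 48 h exposure to one concentration of compound in 96-well plates. Values under 10 count as active.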 A number with no mark means an inactive call. Calls of active or inactive are those of the source.

As for `N#Cc1c(-c2cccs2)cc(-c2cnccn2)nc1SCC(=O)N/N=C/c1cccs1`, the growth in the experiment on NCI-H23 lung is 56.6%; in the experiment on NCI-H226 lung it was 68.9%; with NCI-H322M lung, 73.1%; in the experiment with HOP-62 NSCLC it was 38.8%; with NCI-H460 lung, 20.8%; in the experiment on HOP-92 NSCLC, 30.1%. For the same compound, the growth in the experiment on NCI-H522 lung is 73.1%; in the experiment on A549/ATCC NSCLC, 19.4%; with 786-0 renal, 16.6%; with COLO 205 colon, 53.5%; with DU-145 prostate it was 37.3%; in the experiment with K-562 leukemia it was 63.2%. Further, the growth is 39.2% in the experiment on MALME-3M melanoma; 40.3% in the experiment on MDA-MB-231 breast; -1.38% (active) with RXF 393 renal; 53.7% with SF-268 CNS; 48.8% with SF-295 CNS; 9.8% (active) in the experiment on SF-539 CNS. For the same compound, the growth was 53.9% with UACC-257 melanoma and 57.4% with M14 melanoma.

`COc1ccc2sc(NC(=O)CCCCCCNC(=O)C(O)(O)C(F)(F)F)nc2c1`: the growth in the experiment with NCI-H23 lung is 1.72% (active); in the experiment on NCI-H226 lung it was 24.6%; in the experiment on NCI-H322M lung, 4.96% (active); with HOP-62 NSCLC it was -3.09% (active); with NCI-H460 lung, 7.12% (active); in the experiment on HOP-92 NSCLC, -12.7% (active). Further, the growth in the experiment with NCI-H522 lung is -42.7% (active); in the experiment on A549/ATCC NSCLC, 2.41% (active); in the experiment on 786-0 renal, 13.1%; with COLO 205 colon it was -69.9% (active); in the experiment on DU-145 prostate it was 4.67% (active); in the experiment on K-562 leukemia it was 11.2%. Also, the growth in the experiment on MALME-3M melanoma was 20.7%; in the experiment on MDA-MB-231 breast, 20%; in the experiment on RXF 393 renal, -47.6% (active); in the experiment on SF-268 CNS, -0.601% (active); in the experiment on SF-295 CNS it was -37.1% (active); in the experiment with SF-539 CNS, 6.85% (active). The results for the growth in the experiment on UACC-257 melanoma and with M14 melanoma were 12.5% and 13.4%, respectively.

Take `O=C(N/N=C\c1ccc([N+](=O)[O-])cc1)c1ccc2nc(-c3ccc(Br)cc3)[nH]c2c1`: the growth in the experiment on NCI-H23 lung was 8.79% (active); with NCI-H226 lung it was 62.4%; with NCI-H322M lung it was 68.2%; in the experiment with HOP-62 NSCLC, 29.7%; in the experiment on NCI-H460 lung, -43.8% (active); with HOP-92 NSCLC, 55%. The growth with NCI-H522 lung is 5.47% (active); with A549/ATCC NSCLC, 27.2%; in the experiment on 786-0 renal, 36.8%; in the experiment with COLO 205 colon, -50.6% (active); in the experiment with DU-145 prostate it was 28.2%; in the experiment on K-562 leukemia, 2.69% (active). The growth was 6.94% (active) in the experiment on MALME-3M melanoma; 62.4% with MDA-MB-231 breast; 11.5% in the experiment on RXF 393 renal; 44.7% with SF-268 CNS; 25.1% in the experiment with SF-295 CNS; 28.2% in the experiment on SF-539 CNS. For the same compound, the values for the growth in the experiment on UACC-257 melanoma and in the experiment with M14 melanoma were 18.2% and 3.52% (active), respectively.

Consider `Cc1[nH]c(C(=O)Nc2ccccc2OCc2cccc(C(=O)NCCN)c2)cc1Cl`, for which the growth with NCI-H23 lung was 102%; in the experiment with NCI-H226 lung, 101%; with NCI-H322M lung, 92.9%; with HOP-62 NSCLC it was 103%; with NCI-H460 lung, 100%; with HOP-92 NSCLC, 84.5%. Besides, the growth is 95% in the experiment with NCI-H522 lung; 95.2% in the experiment on A549/ATCC NSCLC; 81% in the experiment with 786-0 renal; 102% in the experiment on COLO 205 colon; 36.5% in the experiment on DU-145 prostate; 2.16% (active) with K-562 leukemia. For the same compound, the growth in the experiment on MALME-3M melanoma is 83.3%; in the experiment on MDA-MB-231 breast, 96%; in the experiment with RXF 393 renal, 96.3%; in the experiment on SF-268 CNS, 88.3%; in the experiment with SF-295 CNS, 101%; in the experiment on SF-539 CNS it was 97.2%. The figures for the growth in the experiment on UACC-257 melanoma and with M14 melanoma were 99.4% and 85.5%, respectively.

In the case of `N#Cc1nc(-c2ccccc2)oc1N1CCC(C2(C(F)(F)F)N=N2)CC1`, the growth is 91.6% with NCI-H23 lung; 97% in the experiment on NCI-H226 lung; 107% with NCI-H322M lung; 113% with HOP-62 NSCLC; 102% in the experiment on NCI-H460 lung; 90.1% in the experiment with HOP-92 NSCLC. Also, the growth with NCI-H522 lung is 96.8%; in the experiment with A549/ATCC NSCLC it was 99.8%; in the experiment with 786-0 renal it was 101%; in the experiment with COLO 205 colon it was 103%; with DU-145 prostate, 103%; in the experiment on K-562 leukemia, 90%. Also, the growth is 102% in the experiment with MALME-3M melanoma; 93.8% with MDA-MB-231 breast; 99.4% in the experiment with RXF 393 renal; 101% in the experiment on SF-268 CNS; 101% in the experiment on SF-295 CNS; 99.2% in the experiment on SF-539 CNS. The growth with UACC-257 melanoma and in the experiment with M14 melanoma was 102% throughout.

As to `Cc1cc(NS(=O)(=O)c2ccc(NC(=O)CSc3nc4ccccc4c(=O)n3-c3ccccc3)cc2)no1`, the growth in the experiment with NCI-H23 lung is 92.2%; in the experiment with NCI-H226 lung it was 93.4%; in the experiment on NCI-H322M lung it was 83.9%; in the experiment with HOP-62 NSCLC, 98.5%; in the experiment with NCI-H460 lung, 108%; with HOP-92 NSCLC, 88.6%. In addition, the growth in the experiment on NCI-H522 lung is 91.9%; in the experiment with A549/ATCC NSCLC, 101%; with 786-0 renal, 104%; in the experiment with COLO 205 colon, 106%; with DU-145 prostate, 108%; with K-562 leukemia it was 54.1%. Besides, the growth was 94.7% with MALME-3M melanoma; 98.7% with MDA-MB-231 breast; 93.8% in the experiment on RXF 393 renal; 98.9% with SF-268 CNS; 99.2% with SF-295 CNS; 95.3% with SF-539 CNS. The growth in the experiment with UACC-257 melanoma was 98.4%; in the experiment with M14 melanoma, 90.3%.

With `CSc1ccc(/C(=N/N=C(N)N)c2ccc(F)cc2)cc1`, the growth was -36.7% (active) with NCI-H23 lung; 0.244% (active) with NCI-H226 lung; 67.5% in the experiment on NCI-H322M lung; 36.1% in the experiment on HOP-62 NSCLC; 6.38% (active) with NCI-H460 lung; 33.4% in the experiment on HOP-92 NSCLC. Moreover, the growth was 8.51% (active) in the experiment with NCI-H522 lung; 16.4% in the experiment on A549/ATCC NSCLC; 17.7% with 786-0 renal; -42.2% (active) with COLO 205 colon; 20.9% in the experiment with DU-145 prostate; 0.0764% (active) with K-562 leukemia. Besides, the growth with MALME-3M melanoma was 90.4%; with MDA-MB-231 breast it was 24.2%; in the experiment with RXF 393 renal it was -4.77% (active); with SF-268 CNS it was 36.3%; in the experiment on SF-295 CNS it was 11.8%; in the experiment with SF-539 CNS, 10.4%. Besides, the growth was 66.1% with UACC-257 melanoma and 3.79% (active) in the experiment on M14 melanoma.
